Measured values taken from PubChem BioAssay.
Active and inactive are the calls of the source.

What was measured:
[1] = binders of probe aFSTL3 on microarray, primary screen, stem cell growth factor project, biochemical, small-molecule microarray, fluorescence 635/667 (AID 1064); settings: higher = more signal;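 further: measures binding of the biotinylated anti-FSTL3 antibody to printed compounds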
[2] = binders from COS7 lysate, DM2A8 probe, primary screen, torsin A project, cell lysate, small-molecule microarray, fluorescence 635/667 (AID 1065); settings: higher = more signal, COS7 lysate expressing mutant human TOR1A
[3] = binders of probe aFGF2 on microarray, primary screen, stem cell growth factor project, biochemical, small-molecule microarray, fluorescence 635/667 (AID 1067); settings: higher = more signal;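 further: measures binding of biotinylated aFGF2 protein to printed compounds on slides; z-score merges feature fluorescence and signal-to-noise across triplicate slides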
[4] = binders of probe aFGF10 on microarray, primary screen, stem cell growth factor project, biochemical, small-molecule microarray, fluorescence 635/667 (AID 1071); settings: higher = more signal;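 further: score merges 667 nm spot intensity and signal to noise from triplicate slides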
[5] = biological target: Neurogenic locus notch homolog protein 2 (Homo sapiens) (UniProt Q04721); test: Notch2 binders on small-molecule microarrays, primary screen, biochemical, small-molecule microarray, 635 nm fluorescence, stem cell growth factors (AID 1073); settings: Notch2 binding, higher = more signal
[6] = biological target: Pro-neuregulin-1, membrane-bound isoform (Homo sapiens) (UniProt Q02297); test: NRG1 binders on small-molecule microarrays, primary screen, psychiatric disease protein project, biochemical, small-molecule microarray, fluorescence 635/667 (AID 1075); settings: NRG1 binding, 635 nm fluorescence, higher = more signal;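 further: score combines 667 nm spot fluorescence with signal to noise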
[7] = system: Neuregulin-1 EGF-like domain; test: binders of neuregulin-1 EGF-like domain, primary screen, biochemical, small-molecule microarray, 635 nm fluorescence (AID 1081); settings: small-molecule microarray binding, higher = more signal;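 further: binding of the protein to compounds printed on small-molecule microarray slides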
[8] = FRG1 promoter luciferase signal modulators, primary screen, FRG1 inhibition for FSHD, cell-based, C2C12 myotubes, firefly/Renilla luciferase, luminescence (AID 1084); settings: higher = more signal, called active from +8 up or from −8 down
[9] = binders of probe aFST on microarray, primary screen, stem cell growth factor project, biochemical, small-molecule microarray, fluorescence 635/667 (AID 1086); settings: higher = more signal;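 further: score merges 667 nm fluorescence with signal-to-noise of each printed compound spot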
[10] = binders of probe aHhip on microarray, primary screen, stem cell growth factor project, biochemical, small-molecule microarray, fluorescence 635/667 (AID 1087); settings: higher = more signal;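 further: score merges spot fluorescence at 667nm with spot signal to noise ratio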
[11] = system: PRMT1 (protein arginine N-methyltransferase 1); test: PRMT1 binders on small-molecule microarrays, primary screen, biochemical, small-molecule microarray, 635 nm fluorescence (AID 1088); settings: small-molecule microarray binding, higher = more signal;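 further: binding of Prmt1 protein to compounds spotted on small-molecule microarray slides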
[12] = yeast growth modulation, basal conditions, primary screen, YJM789 clinical isolate, OD600, 24 h (AID 1089);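 further: growth of clinical yeast isolate S. cerevisiae YJM 789 seeded 1000 cells per well; test concentration not given here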; settings: S. cerevisiae YJM789 growth, higher = more signal, called active from +8 up or from −8 down
[13] = fission yeast growth modulation, primary screen, strain 972, OD600, 24 h, no modulator (AID 1090);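 further: basal condition with compound alone and no growth modifier present; test concentration not given here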; settings: S. pombe 972 growth, higher = more signal, called active from +8 up or from −8 down
[14] = S. cerevisiae growth modulation with rapamycin, primary screen, strain BY4716, OD600, 96 h (AID 1091); settings: higher = more signal, called active from +8 up or from −8 down; further: test concentration not given here
[15] = biological target: Torsin-1A-interacting protein 2 (Homo sapiens) (UniProt Q8NFQ8); test: LULL1 binders on small-molecule microarray, primary screen, cell lysate, human LULL1 lysate, 635/667 nm fluorescence (AID 1092); settings: hLULL1 lysate binding, 635 nm fluorescence, higher = more signal;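 further: probe is lysate of COS7 cells overexpressing human LULL1; score merges per-feature 667 nm fluorescence with signal-to-noise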
[16] = E. coli growth modulation, two-sided OD650, primary screen, E. coli filamentation project, strain DRC41, 24 h (AID 1093); settings: OD650, 24 h, higher = more signal, called active from +8 up or from −8 down;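 further: MC1000 strain lacking acrAB efflux and sulA so SOS filamentation is blocked; test concentration not given here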
[17] = small-molecule microarray binders of probe aLefty2, primary screen, biochemical, biotinylated probe, 635/667 nm fluorescence (AID 1094); settings: higher = more signal;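 further: score merges spot fluorescence near 667 nm with spot signal-to-noise ratio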
[18] = system: Noggin (protein binding on small-molecule microarray); test: Noggin binders on small-molecule microarray, primary screen, biochemical, 635/667 nm fluorescence (AID 1095); settings: 635 nm fluorescence, higher = more signal;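 further: score merges 667 nm feature fluorescence with signal to noise over triplicate slides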
[19] = biological target: Neurogenic locus notch homolog protein 3 (Homo sapiens) (UniProt Q9UM47); test: NOTCH3 binders on small-molecule microarray, primary screen, biochemical, 635/667 nm fluorescence (AID 1096); settings: NOTCH3 binding, 635 nm fluorescence, higher = more signal
[20] = small-molecule microarray binders of probe aEGFR, primary screen, biochemical, biotinylated probe, 635/667 nm fluorescence (AID 1097); settings: higher = more signal;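 further: probe is a biotinylated anti-EGFR antibody binding compounds printed on slides; score combines fluorescence near 667 nm and signal to noise of each spot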

Chain of Torsin-1A-interacting protein 2 (Homo sapiens) (Q8NFQ8 whole entry, looked up): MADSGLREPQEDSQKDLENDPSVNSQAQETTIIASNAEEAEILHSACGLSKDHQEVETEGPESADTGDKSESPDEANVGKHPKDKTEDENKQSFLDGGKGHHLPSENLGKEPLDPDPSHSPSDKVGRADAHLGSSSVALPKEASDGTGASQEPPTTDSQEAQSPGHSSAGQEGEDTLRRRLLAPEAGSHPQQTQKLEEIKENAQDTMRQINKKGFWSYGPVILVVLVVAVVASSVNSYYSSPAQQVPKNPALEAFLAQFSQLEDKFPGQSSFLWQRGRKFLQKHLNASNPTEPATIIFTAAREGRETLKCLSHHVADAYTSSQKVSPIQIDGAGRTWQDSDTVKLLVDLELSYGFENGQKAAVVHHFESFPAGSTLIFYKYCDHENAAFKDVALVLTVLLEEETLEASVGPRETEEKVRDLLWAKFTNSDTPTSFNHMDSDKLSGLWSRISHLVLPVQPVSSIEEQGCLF
Chain of Neurogenic locus notch homolog protein 3 (Homo sapiens) (Q9UM47 whole entry, looked up): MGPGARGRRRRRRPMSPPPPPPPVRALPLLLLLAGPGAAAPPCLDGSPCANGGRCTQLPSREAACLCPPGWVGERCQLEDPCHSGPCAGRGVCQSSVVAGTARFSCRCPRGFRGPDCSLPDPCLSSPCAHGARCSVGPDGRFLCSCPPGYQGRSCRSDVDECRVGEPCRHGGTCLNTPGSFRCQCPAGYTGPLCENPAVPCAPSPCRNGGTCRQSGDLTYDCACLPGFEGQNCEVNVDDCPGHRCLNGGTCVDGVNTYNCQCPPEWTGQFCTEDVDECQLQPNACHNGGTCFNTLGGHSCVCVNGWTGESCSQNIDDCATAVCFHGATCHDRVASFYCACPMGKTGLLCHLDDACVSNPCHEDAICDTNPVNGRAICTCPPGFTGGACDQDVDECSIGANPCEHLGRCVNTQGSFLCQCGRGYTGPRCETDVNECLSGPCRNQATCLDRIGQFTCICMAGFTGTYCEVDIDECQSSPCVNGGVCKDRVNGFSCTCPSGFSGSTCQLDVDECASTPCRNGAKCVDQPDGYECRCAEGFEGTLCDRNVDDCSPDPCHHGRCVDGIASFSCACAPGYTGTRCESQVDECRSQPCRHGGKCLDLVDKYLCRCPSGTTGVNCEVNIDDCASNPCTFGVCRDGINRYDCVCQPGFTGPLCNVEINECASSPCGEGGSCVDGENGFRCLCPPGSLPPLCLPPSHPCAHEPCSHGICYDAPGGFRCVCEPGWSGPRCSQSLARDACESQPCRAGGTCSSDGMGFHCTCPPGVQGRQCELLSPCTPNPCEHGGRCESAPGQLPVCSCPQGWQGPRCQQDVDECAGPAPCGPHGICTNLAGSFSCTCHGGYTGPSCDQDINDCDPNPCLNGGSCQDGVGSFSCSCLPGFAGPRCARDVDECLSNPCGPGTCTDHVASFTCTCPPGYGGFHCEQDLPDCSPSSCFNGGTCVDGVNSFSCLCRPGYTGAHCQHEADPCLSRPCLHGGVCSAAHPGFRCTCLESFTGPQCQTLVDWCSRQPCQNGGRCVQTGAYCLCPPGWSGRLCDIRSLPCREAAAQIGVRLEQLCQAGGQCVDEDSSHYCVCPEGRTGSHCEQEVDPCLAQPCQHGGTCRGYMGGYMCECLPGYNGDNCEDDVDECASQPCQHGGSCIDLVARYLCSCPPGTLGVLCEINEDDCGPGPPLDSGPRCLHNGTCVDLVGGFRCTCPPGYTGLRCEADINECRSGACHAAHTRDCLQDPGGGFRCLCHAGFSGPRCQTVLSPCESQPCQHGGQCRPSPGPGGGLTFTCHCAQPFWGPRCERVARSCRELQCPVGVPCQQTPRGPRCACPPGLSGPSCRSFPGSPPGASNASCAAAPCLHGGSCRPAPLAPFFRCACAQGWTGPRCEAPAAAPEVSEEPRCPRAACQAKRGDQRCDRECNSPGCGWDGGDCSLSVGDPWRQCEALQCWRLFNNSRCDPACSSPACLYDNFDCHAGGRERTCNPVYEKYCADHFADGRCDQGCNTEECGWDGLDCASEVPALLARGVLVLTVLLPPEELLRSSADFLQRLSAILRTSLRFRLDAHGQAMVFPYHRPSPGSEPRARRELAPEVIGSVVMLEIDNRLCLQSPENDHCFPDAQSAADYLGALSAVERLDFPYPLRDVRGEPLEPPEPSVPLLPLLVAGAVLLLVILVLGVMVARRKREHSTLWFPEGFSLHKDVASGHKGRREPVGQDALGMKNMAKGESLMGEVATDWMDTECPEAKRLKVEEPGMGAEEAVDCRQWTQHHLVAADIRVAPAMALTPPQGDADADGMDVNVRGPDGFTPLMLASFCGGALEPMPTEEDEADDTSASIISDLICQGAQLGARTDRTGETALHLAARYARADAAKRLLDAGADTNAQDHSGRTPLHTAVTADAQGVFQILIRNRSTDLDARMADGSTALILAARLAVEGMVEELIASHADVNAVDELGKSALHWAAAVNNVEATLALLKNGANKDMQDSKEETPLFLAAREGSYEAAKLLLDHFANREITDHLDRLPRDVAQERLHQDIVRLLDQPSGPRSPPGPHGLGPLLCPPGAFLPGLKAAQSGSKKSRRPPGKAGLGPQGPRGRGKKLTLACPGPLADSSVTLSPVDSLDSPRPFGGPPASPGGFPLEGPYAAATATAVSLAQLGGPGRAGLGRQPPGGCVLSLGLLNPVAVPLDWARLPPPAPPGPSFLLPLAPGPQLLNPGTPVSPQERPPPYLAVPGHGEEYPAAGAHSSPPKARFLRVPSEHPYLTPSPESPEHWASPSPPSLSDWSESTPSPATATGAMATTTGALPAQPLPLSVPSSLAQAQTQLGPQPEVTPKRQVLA
Chain of Pro-neuregulin-1, membrane-bound isoform (Homo sapiens) (Q02297 whole entry, looked up, the tested form may be a part, canonical isoform): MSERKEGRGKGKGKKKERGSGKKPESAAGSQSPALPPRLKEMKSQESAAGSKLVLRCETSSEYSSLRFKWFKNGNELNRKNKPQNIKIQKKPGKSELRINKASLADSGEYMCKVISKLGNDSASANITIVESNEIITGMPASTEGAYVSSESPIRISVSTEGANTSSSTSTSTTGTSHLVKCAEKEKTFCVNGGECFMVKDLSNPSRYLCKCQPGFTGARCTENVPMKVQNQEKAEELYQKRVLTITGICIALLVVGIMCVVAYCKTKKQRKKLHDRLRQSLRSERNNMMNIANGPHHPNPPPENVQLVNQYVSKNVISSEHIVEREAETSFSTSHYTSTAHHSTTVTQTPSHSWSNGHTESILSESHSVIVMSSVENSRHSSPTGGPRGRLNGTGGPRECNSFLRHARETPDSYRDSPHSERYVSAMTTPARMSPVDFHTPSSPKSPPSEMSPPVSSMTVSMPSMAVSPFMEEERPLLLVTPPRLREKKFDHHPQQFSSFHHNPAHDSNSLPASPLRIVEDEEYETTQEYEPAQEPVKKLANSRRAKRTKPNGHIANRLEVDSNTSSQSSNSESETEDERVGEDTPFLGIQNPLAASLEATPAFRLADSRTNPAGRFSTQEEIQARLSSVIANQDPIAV

Compound	composite z-score [1]	composite z-score [2]	composite z-score [3]	composite z-score [4]	composite z-score [5]	composite z-score [6]	composite z-score [7]	z-score [8]	composite z-score [9]	composite z-score [10]	composite z-score [11]	z-score [12]	z-score [13]	z-score [14]	composite z-score [15]	z-score [16]	composite z-score [17]	composite z-score [18]	composite z-score [19]	composite z-score [20]
CC(C)NC(=O)[C@@]1(C)c2ccccc2C(=O)N(Cc2cc(F)cc(C(F)(F)F)c2)[C@H]1c1ccc(CO)cc1	0.0059	0.0214	0.0368	0.888	1.54	0.341	1.17	-1.31 (inactive)	0.298	-0.134	0.86	-0.0639 (inactive)	0.102 (inactive)	-0.623 (inactive)	1.76	0.341 (inactive)	0.119	0.371	0.364	0.034
COC(=O)CC=C[C@@H](C)[C@H](OC)c1ccccc1Br	-0.297	1.46	-0.0514	0.178	0.119	-0.171	-0.26	1.08 (inactive)	-0.155	0.275	0.0909	0.703 (inactive)	-0.636 (inactive)	-0.417 (inactive)	0.154	0.469 (inactive)	-0.188	0.462	-0.105	-0.113
CCOC(=O)CCN1C(=O)[C@H]2[C@H]3[C@H](O)[C@H](O)CC(=O)[C@H]3CC[C@H]2C1=O	-0.554	0.418	-0.128	0.389	0.709	0.217	0.518	0.639 (inactive)	0.372	-0.132	0.0774	0.184 (inactive)	-0.373 (inactive)	0.341 (inactive)	0.35	0.355 (inactive)	-0.225	0.387	0.295	-0.0381
CO[C@H]1COC(=O)[C@@H]2CCCN2C(=O)CC=C[C@@H](C)[C@H](OC)COC(=O)CC=C[C@@H]1C	-0.57	1.62	-0.163	-0.0218	-0.256	-0.796	0.659	-1.1 (inactive)	0.152	0.176	1.54	-1.94 (inactive)	-1.32 (inactive)	-0.611 (inactive)	-0.361	-0.323 (inactive)	-0.0208	1.48	0.991	0.34
COc1ccc(-c2nc3c(c4c2C[C@H](C)OC4)CN(CCC(C)C)CC3)cc1	-0.256	0.39	-0.123	0.644	1.04	0.114	0.917	-0.145 (inactive)	0.414	-0.189	1.31	0.382 (inactive)	-0.692 (inactive)	0.0635 (inactive)	1.5	0.618 (inactive)	-0.142	0.501	0.982	0.167
C[C@@H](c1ccccc1)N1C(=O)[C@H]2[C@H]3[C@H](O)C=CC(=O)[C@@H]3CC[C@H]2C1=O	-0.663	0.0994	-0.218	0.277	0.348	0.185	0.609	-0.608 (inactive)	0.123	-0.0738	0.595	-0.432 (inactive)	-0.271 (inactive)	-0.402 (inactive)	-0.309	0.372 (inactive)	-0.252	0.421	0.698	-0.0649
N#Cc1ccc(NN2C(C(O)c3cccc4ccccc34)C=CC3C(=O)N(c4ccccc4)C(=O)C32)cc1 (stereo not given)	-0.0622	-0.182	0.158	0.829	1.65	1.63	1.21	0.025 (inactive)	0.889	0.0695	1.39	0.242 (inactive)	2.28 (inactive)	1.75 (inactive)	3.41	-0.339 (inactive)	0.341	0.157	-0.262	0.0785
COC(=O)CC1OC1[C@H](C)[C@@H](OC)C(C)C (stereo not given in full)	-0.243	-0.0917	-0.201	0.123	-0.624	-0.407	-0.102	1.24 (inactive)	0.0068	-0.316	0.12	-0.132 (inactive)	-4.41 (inactive)	1.24 (inactive)	-0.481	0.453 (inactive)	0.121	0.291	-0.556	-0.151
COC(=O)c1c(CC[C@@H](CO)NC(=O)N[C@H](Cc2ccccc2)Cn2cc(-c3ccccc3N)nn2)oc(C(C)=O)c1C(=O)OC	0.718	0.799	0.241	0.465	0.269	0.939	0.71	-0.52 (inactive)	0.914	0.176	1.19	-0.231 (inactive)	-1.15 (inactive)	0.2 (inactive)	1.05	0.382 (inactive)	0.323	0.173	0.492	0.195
